Molecules are shown by their SMILES.

The residual activity is the signal under treatment as a percentage of the control signal.

Experiment [1] concerns the target T1, Serine/threonine-protein kinase TBK1 (Homo sapiens) (UniProt Q9UHD2).
T1 sequence (whole entry): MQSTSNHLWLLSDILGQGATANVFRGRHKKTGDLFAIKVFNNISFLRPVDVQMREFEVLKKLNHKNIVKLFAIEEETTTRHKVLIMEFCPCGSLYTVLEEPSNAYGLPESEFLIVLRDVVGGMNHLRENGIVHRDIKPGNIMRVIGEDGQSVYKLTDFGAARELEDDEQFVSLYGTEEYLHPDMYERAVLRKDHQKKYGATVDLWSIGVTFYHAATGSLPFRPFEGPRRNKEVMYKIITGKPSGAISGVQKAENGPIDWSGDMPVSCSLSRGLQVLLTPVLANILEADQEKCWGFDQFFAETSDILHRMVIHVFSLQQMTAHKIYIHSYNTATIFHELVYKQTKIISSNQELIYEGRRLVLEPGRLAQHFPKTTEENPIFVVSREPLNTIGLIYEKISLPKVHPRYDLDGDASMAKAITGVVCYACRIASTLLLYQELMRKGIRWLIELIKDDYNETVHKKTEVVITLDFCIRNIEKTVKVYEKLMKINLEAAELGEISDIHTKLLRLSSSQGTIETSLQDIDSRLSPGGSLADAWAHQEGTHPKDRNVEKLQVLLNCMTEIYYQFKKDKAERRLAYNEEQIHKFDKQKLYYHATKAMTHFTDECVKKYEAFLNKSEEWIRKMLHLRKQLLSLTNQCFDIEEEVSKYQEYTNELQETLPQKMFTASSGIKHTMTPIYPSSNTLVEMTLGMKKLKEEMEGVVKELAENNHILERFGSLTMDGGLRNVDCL
Conditions: at 10 µM.

For experiment [2], the target named is T2, TGF-beta receptor type-1 (Homo sapiens) (UniProt P36897).
T2 sequence (whole entry): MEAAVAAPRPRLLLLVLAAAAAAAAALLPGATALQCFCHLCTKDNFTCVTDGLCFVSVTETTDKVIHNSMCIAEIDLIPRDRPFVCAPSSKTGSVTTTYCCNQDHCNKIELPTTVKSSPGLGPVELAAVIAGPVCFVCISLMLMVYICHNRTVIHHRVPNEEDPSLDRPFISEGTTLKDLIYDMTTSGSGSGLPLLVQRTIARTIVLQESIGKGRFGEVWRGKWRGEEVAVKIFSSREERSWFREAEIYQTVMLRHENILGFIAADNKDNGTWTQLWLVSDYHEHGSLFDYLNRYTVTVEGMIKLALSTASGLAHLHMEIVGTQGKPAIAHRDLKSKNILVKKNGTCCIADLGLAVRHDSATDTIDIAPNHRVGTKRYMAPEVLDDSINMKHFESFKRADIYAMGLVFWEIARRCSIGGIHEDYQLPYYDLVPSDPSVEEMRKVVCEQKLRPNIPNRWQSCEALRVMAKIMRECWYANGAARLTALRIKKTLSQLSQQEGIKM
Conditions: at 1 µM.

For experiment [3], the target named is T2, TGF-beta receptor type-1 (Homo sapiens). Conditions: at 10 µM.
Experiment [4] concerns the target Insulin-like growth factor 1 receptor (Homo sapiens) (UniProt P08069). Conditions: at 1 µM.
For experiment [5] the target is unchanged. Conditions: at 10 µM.
For experiment [6], the target named is T3, Inhibitor of nuclear factor kappa-B kinase subunit alpha (Homo sapiens) (UniProt O15111).
T3 sequence (whole entry): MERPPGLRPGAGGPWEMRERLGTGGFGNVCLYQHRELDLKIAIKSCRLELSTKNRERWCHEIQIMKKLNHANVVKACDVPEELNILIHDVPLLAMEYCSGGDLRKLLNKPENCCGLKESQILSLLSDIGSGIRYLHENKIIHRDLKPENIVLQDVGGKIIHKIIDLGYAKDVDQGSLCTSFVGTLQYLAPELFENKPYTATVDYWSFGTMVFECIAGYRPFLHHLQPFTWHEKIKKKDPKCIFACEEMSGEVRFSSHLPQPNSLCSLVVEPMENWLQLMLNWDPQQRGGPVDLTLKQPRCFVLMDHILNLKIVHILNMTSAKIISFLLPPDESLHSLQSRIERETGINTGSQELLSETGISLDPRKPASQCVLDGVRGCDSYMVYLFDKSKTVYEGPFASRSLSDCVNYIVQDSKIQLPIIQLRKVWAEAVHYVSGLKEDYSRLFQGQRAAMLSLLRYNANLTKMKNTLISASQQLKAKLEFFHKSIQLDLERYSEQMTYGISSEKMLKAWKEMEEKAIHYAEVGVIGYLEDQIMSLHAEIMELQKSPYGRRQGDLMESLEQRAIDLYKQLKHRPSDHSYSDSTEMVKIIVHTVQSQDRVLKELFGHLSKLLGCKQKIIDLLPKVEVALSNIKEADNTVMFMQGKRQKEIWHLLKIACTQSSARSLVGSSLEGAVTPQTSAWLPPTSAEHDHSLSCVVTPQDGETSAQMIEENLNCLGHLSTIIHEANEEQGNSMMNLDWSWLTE
Conditions: at 1 µM.

In experiment [7] the target is T3, Inhibitor of nuclear factor kappa-B kinase subunit alpha (Homo sapiens). Conditions: at 10 µM.
Experiment [8] deals with T4, Inhibitor of nuclear factor kappa-B kinase subunit beta (Homo sapiens) (UniProt O14920).
T4 sequence (whole entry): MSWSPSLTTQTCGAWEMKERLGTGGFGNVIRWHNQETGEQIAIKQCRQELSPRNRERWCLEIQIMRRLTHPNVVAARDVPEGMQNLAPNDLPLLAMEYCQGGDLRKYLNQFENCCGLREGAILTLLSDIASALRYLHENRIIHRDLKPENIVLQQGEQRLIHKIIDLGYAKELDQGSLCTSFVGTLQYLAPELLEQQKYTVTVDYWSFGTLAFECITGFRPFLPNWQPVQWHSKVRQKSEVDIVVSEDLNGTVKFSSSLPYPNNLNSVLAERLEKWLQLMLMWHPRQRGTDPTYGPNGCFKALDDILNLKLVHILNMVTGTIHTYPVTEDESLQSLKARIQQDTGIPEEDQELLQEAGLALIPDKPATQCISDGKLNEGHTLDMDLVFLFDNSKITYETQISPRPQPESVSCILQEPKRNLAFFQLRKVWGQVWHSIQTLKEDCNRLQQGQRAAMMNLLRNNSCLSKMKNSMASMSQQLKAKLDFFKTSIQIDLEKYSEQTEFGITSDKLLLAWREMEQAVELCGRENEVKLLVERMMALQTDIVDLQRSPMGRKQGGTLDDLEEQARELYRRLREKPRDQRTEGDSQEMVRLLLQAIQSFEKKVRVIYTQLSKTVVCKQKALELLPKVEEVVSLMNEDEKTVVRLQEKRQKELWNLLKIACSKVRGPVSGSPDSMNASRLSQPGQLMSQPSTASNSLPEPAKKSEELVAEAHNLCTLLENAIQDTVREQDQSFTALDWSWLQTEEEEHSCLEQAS
Conditions: at 1 µM.

Experiment [9] addresses T4, Inhibitor of nuclear factor kappa-B kinase subunit beta (Homo sapiens). Conditions: at 10 µM.
Experiment [10] concerns the target Insulin receptor (Homo sapiens) (UniProt P06213). Conditions: at 1 µM.

Sequence of Insulin-like growth factor 1 receptor (Homo sapiens) (P08069 31-736 limits assumed): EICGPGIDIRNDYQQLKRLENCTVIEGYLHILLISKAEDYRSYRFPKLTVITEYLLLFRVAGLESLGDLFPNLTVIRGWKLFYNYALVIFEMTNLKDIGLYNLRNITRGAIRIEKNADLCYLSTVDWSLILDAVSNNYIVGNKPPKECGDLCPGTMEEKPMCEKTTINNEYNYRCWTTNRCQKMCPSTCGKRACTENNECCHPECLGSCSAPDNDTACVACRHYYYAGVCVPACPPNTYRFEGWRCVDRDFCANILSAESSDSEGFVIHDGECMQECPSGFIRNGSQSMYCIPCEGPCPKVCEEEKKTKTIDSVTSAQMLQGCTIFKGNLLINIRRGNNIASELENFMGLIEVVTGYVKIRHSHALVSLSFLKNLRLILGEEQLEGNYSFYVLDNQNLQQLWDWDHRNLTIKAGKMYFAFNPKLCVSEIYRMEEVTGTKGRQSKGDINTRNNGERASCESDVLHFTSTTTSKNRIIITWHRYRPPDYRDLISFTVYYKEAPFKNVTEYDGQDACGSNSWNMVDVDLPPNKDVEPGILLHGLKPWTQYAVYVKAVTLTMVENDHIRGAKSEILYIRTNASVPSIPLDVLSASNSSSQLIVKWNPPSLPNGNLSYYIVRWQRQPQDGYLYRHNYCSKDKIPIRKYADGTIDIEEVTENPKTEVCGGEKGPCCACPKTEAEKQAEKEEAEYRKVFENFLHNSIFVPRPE
Sequence of Insulin-like growth factor 1 receptor (Homo sapiens) (P08069 741-1367 limits assumed): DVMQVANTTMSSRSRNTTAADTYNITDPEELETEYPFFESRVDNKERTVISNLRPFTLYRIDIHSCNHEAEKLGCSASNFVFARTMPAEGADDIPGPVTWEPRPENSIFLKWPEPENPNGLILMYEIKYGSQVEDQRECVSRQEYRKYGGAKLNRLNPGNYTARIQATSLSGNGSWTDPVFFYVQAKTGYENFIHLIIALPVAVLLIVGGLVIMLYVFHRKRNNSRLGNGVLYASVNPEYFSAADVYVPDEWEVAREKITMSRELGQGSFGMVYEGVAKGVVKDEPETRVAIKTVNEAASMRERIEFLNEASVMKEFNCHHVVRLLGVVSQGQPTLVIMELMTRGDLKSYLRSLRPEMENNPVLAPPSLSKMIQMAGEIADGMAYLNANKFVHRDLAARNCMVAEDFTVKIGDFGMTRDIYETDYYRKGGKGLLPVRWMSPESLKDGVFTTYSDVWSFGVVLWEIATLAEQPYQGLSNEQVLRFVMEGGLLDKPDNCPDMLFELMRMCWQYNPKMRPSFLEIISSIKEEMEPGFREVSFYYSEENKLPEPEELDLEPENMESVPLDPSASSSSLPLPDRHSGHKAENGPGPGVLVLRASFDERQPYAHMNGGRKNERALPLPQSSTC
Sequence of Insulin receptor (Homo sapiens) (P06213 28-758 limits assumed): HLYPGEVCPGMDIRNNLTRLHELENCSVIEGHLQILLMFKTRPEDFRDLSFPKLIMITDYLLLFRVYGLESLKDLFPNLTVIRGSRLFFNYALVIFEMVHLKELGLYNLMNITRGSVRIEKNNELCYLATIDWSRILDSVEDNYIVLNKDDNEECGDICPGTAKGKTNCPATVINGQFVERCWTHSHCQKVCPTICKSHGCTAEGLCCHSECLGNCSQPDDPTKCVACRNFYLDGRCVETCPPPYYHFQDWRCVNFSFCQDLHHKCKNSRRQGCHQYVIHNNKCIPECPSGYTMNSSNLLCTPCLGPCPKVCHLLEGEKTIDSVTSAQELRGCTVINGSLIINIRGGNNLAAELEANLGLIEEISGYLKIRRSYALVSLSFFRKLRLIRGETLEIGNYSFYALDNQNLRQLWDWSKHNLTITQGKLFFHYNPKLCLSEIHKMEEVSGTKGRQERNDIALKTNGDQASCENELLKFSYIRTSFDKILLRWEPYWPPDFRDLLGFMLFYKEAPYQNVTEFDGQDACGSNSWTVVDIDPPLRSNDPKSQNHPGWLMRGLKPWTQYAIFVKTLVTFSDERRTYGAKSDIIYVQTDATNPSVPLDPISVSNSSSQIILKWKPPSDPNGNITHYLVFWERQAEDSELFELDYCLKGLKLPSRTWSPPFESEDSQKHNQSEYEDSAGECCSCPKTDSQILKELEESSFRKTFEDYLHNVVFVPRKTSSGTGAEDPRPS
Sequence of Insulin receptor (Homo sapiens) (P06213 763-1382 limits assumed): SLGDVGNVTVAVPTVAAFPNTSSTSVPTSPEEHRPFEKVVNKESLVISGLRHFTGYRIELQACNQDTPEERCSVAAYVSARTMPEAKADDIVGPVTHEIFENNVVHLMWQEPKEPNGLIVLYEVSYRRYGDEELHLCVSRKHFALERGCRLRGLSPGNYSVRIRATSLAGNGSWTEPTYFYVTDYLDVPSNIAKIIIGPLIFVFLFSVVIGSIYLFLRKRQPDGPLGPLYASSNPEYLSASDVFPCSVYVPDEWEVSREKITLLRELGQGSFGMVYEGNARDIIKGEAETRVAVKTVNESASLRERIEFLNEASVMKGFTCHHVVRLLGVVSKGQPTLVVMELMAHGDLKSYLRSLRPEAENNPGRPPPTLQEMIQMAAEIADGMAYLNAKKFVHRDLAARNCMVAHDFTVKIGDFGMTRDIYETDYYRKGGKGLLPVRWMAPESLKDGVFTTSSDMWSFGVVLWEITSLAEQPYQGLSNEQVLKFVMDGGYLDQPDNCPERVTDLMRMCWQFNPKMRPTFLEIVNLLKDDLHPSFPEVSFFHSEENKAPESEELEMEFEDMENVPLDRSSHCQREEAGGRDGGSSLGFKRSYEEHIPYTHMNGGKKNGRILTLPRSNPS

Take `O=C1NC(=O)c2cc(Nc3ccc(F)cc3)c(Nc3ccc(F)cc3)cc21`: the residual activity in experiment [1] stood at 54%; in experiment [2], 78%; in experiment [3], 76%; in experiment [4], 90%; in experiment [5] it was 77%; in [6], 111%. Further, the residual activity in experiment [7] was found to be 113%; in [8] it was 108%; in experiment [9], 95%; in [10] it was 115%.
